# Screening data as filed in PubChem BioAssay.
# JMJD2A Tudor inh = qHTS Assay for Inhibitors of JMJD2A-Tudor Domain | AID 504339, 2011 | Potency, µM (top dose mostly 114 µM), for the others: top-dose activity change, negative = inhibition, most hits filed as inhibitors | hit rate 4.4% among 390,000 | AlphaScreen JMJD2A-Tudor / H3K4me3 peptide binding; also: % is scaled to controls: 0 for no effect and ±100 for the full control effect; nearly all actives have a fitted effect of over 50% in size
# Sfp inh = qHTS Assay for Inhibitors of Bacillus subtilis Sfp phosphopantetheinyl transferase (PPTase); 4'-phosphopantetheinyl transferase ffp (Bacillus subtilis), Q9F4F7; hit rate 3.5% among 310,000; Potency, µM, for the others: largest response in the series, negative = inhibition, hits mostly inhibitors; Biochemical Sfp PPTase activity, qHTS; AID 1490, 2009;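 also: the enzyme is Sfp with the accession as filed and its product quenches rhodamine fluorescence; 0% = enzyme reaction without inhibitor and -100% = no enzyme wells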
#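 Compounds were incubated with enzyme (final 15 nM) for 15 min at room temperature before substrate addition started the reaction. Fluorescence at 525 nm excitation, 598 nm emission was recorded immediately and after 30 minutes.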
# G9a inh = qHTS Assay for Inhibitors of Histone Lysine Methyltransferase G9a; hit rate 8.8% among 350,000; G9a H3K9 monomethylation, AlphaScreen, 2 h; Histone-lysine N-methyltransferase EHMT2 (Homo sapiens), Q96KQ7; AID 504332, 2011; Potency, µM (series often up to 102 µM), for inactives: at the highest dose activity, negative = inhibition, usual class: inhibitors; also: % is scaled to controls: 0 for no effect and ±100 for the full control effect; nearly all actives have a fitted effect of over 75% in size
#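 Compounds were preincubated with 20 nM G9a for 15 min, after which biotinylated H3K9 peptide (500 nM) and SAM (20 uM) started a 2 h room-temperature reaction. Monomethylated product was quantified by antibody-based AlphaScreen chemiluminescence.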
# PLK1 PBD inh = qHTS for Inhibitors of PLK1-PDB (polo-like kinase 1 - polo-box domain): Primary Screen. hit rate 2.8% among 360,000. Potency, µM, inactives show max response, negative = inhibition, most hits filed as inhibitors. Plk1 PBD binding of FITC phosphopeptide, fluorescence polarization. AID 720504, 2013. Serine/threonine-protein kinase PLK1 (Homo sapiens), P53350; also: series mostly up to about 57 µM; % is scaled to controls: 0 for no effect and ±100 for the full control effect; nearly all actives have a fitted effect of over 65% in size
# Target sequence (P53350 whole entry, looked up, the tested form may be a part): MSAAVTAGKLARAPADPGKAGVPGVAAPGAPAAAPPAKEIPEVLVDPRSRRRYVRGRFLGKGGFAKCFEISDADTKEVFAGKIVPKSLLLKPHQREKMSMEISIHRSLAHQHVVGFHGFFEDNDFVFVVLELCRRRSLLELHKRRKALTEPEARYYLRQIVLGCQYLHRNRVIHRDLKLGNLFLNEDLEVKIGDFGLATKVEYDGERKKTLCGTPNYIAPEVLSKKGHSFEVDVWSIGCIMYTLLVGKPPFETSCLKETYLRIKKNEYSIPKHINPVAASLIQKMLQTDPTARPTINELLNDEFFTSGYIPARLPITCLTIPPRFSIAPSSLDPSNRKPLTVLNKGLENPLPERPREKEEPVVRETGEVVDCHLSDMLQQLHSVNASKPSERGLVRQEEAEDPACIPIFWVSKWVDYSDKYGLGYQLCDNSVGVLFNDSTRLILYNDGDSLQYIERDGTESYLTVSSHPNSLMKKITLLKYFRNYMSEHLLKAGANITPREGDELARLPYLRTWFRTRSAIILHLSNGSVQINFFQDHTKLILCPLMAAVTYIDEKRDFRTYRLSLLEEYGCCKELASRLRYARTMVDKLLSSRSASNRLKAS
# HP1b chromo inh = HTS for Inhibitors of HP1-beta Chromodomain Interactions with Methylated Histone Tails | Chromobox protein homolog 1 (Homo sapiens), P83916 | AlphaScreen HP1-beta / biotin-H3K9me3 peptide binding | Potency, µM (top dose mostly 114 µM), for the others: at the top dose activity change, negative = inhibition, most hits filed as inhibitors | hit rate 0.56% among 390,000 | AID 540317, 2011; also: nearly all actives have a fitted effect of over 70% in size
# Target sequence (P83916 whole entry, looked up): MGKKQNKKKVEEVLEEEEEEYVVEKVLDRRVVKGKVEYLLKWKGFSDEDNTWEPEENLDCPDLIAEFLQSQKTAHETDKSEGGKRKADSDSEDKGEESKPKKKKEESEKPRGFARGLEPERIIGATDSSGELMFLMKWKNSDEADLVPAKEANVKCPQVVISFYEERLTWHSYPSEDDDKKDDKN
#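 AlphaScreen: HP1-beta (50 nM) preformed 30 min with biotin-H3(1-18)K9me3 peptide (50 nM) in PBS pH 7.4, 0.01% Tween-20. Compound added for 30 min at RT, then streptavidin donor/nickel chelate acceptor beads (10 ug/mL) for 30 min.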
# BAZ2B block = qHTS Assay for Inhibitors of BAZ2B. AlphaScreen BAZ2B-H3K14Ac peptide displacement. Potency, µM (titrated, usually from 114 µM), inactives show at the top dose activity change, negative = inhibition, hits mostly inhibitors. hit rate 4.4% among 360,000; also: % is scaled to controls: 0 for no effect and ±100 for the full control effect; nearly all actives have a fitted effect of over 60% in size
#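 Multi-concentration screen (max 110 uM) measuring displacement of acetylated histone H3 peptide from BAZ2B by AlphaScreen, using 50 nM protein, 50 nM peptide and 10 ug/mL streptavidin donor plus Ni-chelate acceptor beads.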
# Active calls of the source: *; ? = inconclusive; / = no result given; ! = a repeat was not active; [ ] = remark or other dose. Only some compounds are listed: those with a hit (about 12% of all), similar ones and a draw of the others. Calls follow the shape of the dose curve; as a rule, active = well fitted curve in the direction sought with a large enough effect; inconclusive = small, poorly fitted or top-dose-only effect, or another doubt; inactive = no such curve, though single readings can be large; an effect the other way counts as inactive or inconclusive. Potency is read from the fitted curve at half-maximal effect.
SMILES,JMJD2A Tudor inh,Sfp inh,G9a inh,PLK1 PBD inh,HP1b chromo inh,BAZ2B block
C=CCN1C(=O)c2ccccc2Sc2ccc(C(=O)NCC(OC)OC)cc21,-0.7%,0.1%,34.2%,3.4%,32.2%,9.4%
O=C(N/N=C/C=C\c1ccco1)c1cccnc1,-21.4%,31.6µM*,28.2µM*,-16.5%,11.6%,-4.0%
O=[N+]([O-])c1ccc(Cl)c(/C=N/n2c(-c3ccncc3)n[nH]c2=S)c1,3.16µM*,56.2µM*,3.98µM*,-13.9%,13.6%,-1.2%
COc1ccc(N=C2C(=Nc3ccc(OC)cc3)N(c3ccc(OC)cc3)C(=S)N2C)cc1,8.91µM*,10.0%,5.01µM*,-5.2%,7.08µM*,2.82µM*
CC(C)(C)c1nnc(NC(=O)c2cc(-c3ccccc3)nc3ccccc23)s1,-32.6%,20µM*,?,23.8µM*,-52.4%,-35.2%
CC(C)CC(=O)NC(NC(=S)Nc1ccccc1)C(Cl)(Cl)Cl (stereo not given),-6.5%,3.7%,31.6µM*,29.9µM*,7.6%,-0.7%
Cc1ccc(S(=O)(=O)N2CCN(C(=O)COC(=O)CNC(=O)c3ccccc3)CC2)c(C)c1,-16.3%,/,-22.1%,-4.1%,10.0%,4.0%
CSc1nc(-c2ccccc2)nc(N)c1C(C)=O,/,-7.2%,?,/,/,-2.8%
CC(C)CC(=O)Nc1ccc(S(=O)(=O)Nc2cc3c(cc2N2CCOCC2)n(C)c(=O)c(=O)n3C)cc1,-11.7%,/,?,/,31.3%,-16.6%
COc1cccc(CNCc2ccccc2Br)c1OC,1.58µM*,13.3%,16.1%[0.501 µM],0.0%,?,?
NC(=O)c1ccc[n+](CC(=O)Nc2ccccc2C(=O)O)c1,-18.2%,-1.0%,?,?,87.4%,-1.1%
Nc1c(Cl)ncnc1N/N=C/c1ccc2ccccc2n1,89.1µM*,-0.6%,?,-8.7%,-36.3%,12.6µM*
CN1C(=O)/C(=C\c2cc(N=Nc3ccccc3)ccc2O)SC1=S,39.8µM*,-2.4%,8.91µM*,?,-65.4%,3.55µM*
Cc1ccc(OC(C)C(=O)Nc2ccc3c(c2)n(C)c(=O)n3C)c(C)c1 (stereo not given),-20.9%,-8.1%,8.0%[59 µM],-10.6%,10.0%,56.2µM*
CCN(CC)CCSc1nc(O)c(-c2ccccc2)c(=O)n1-c1ccccc1,4.5%,16.0%,5.7%,-7.7%,37.3%,-16.9%
CCOc1ccc(C2C(C(N)=O)=C(C)Nc3nc(SCc4ccccc4)nn32)cc1 (stereo not given),-6.1%,/,-23.1%[59 µM],/,38.8%,?
CCCCCn1c(CN2CCN(c3cccc(Cl)c3)CC2)nc2c1c(=O)n(C)c(=O)n2C,-35.1%,-13.7%,44.7µM*,-2.7%,-8.5%,?
CC(=O)Oc1cccc(/C=C2\C=C(c3ccc(C)cc3)OC2=O)c1,?,-22.2%,?,18.9µM*,-4.1%,-15.1%
CCc1nnc2n1N(C(C)=O)C(c1ccc(C(C)(C)C)cc1)=C(C(C)=O)S2,0.0%,/,2.0%[59 µM],/,8.0%,1.2%
O=S(=O)(c1ccc2c(c1)OCCO2)N1CCN(S(=O)(=O)c2ccc3nc(Cl)c(Cl)nc3c2)CC1,-6.2%,/,/,/,/,/
CC(C)(C)C1C/C(=C/c2ccccn2)C(=O)/C(=C/c2ccccn2)C1 (stereo not given),-10.3%[11.4 µM],?,?,?,15.3%,?
CC12CCC3C(CCC4CC(O)CCC43C)C1CC=C2c1ccccc1 (stereo not given),/,6.6%,/,/,/,/
O=[N+]([O-])c1cccc(-c2ccc(/C=N/n3c(-c4ccccc4)n[nH]c3=S)o2)c1,-9.5%,-18.0%,?,-3.4%,0.8%,-4.6%
COc1ccc([N+](=O)[O-])cc1NC(=O)C(C)OC(=O)CC1CCCC1 (stereo not given),-28.0%,/,7.9%[12.7 µM],-4.6%,27.6%,-19.6%
CCOc1ccccc1NC(=O)COC(=O)c1c[nH]c2ccccc12,-5.5%,/,50.1µM*,-6.7%,5.5%,6.1%
SMILES,JMJD2A Tudor inh,Sfp inh,G9a inh,PLK1 PBD inh,HP1b chromo inh,BAZ2B block
CC1CCCN(CCSc2ccc(Cl)cc2)C1 (stereo not given),?,5.2%,11.2µM*,-19.5%,?,-36.4%
COC(=O)c1sccc1NC(=O)c1cc(-c2cccc(C)c2)nc2ccccc12,-10.9%,15.8µM*,5.5%,-10.9%,18.2%,10.7%
COC(=O)c1cccc(S(=O)(=O)N2CCN(c3nc4ccccc4s3)CC2)c1,-16.0%,12.9%,-20.1%[59 µM],1.2%,28.3%,-0.8%
CC(=O)NC(c1cccc(F)c1)c1nc(-c2cccc(C(F)(F)F)c2)cs1 (stereo not given),/,/,/,-2.7%,/,/
CCCCN(C)CCn1c(=S)[nH]c2cc(OCC)c(OCC)cc2c1=O,-13.4%,3.0%,11.2µM*,-4.5%,58.7%,-21.7%
CC(=O)N1CCN(c2ccc(NS(=O)(=O)c3ccc4c(c3)CC(=O)N4)cc2)CC1,126µM*,/,/,/,/,/
COc1ccc(OC)c(CNc2ncnc3c2nc2n3CCCC2)c1,-3.6%,/,-26.8%[59 µM],/,34.8%,-14.4%
CN(C)S(=O)(=O)c1cccc(C(=O)Nc2cc(S(=O)(=O)N3CCOCC3)ccc2N2CCCC2)c1,-19.1%,/,/,5.32µM*,?,/
Cc1ccc(C(C)C)c(OCCOCCN2CCNCC2)c1,-22.8%,/,/,-2.2%,4.5%,/
O[C@@H]1COC2[C@@H](O)CO[C@@H]21 (stereo not given in full),/,-6.0%,/,/,/,/
CCN(CC)CCN(C(=O)c1ccc(C(=O)c2ccccc2)cc1)c1nc2cc3c(cc2s1)OCO3,?,-9.6%,39.8µM*,-1.8%,3.4%,?
COc1ccc(S(=O)(=O)Nc2cccc(S(=O)(=O)N(C)C)c2)cc1[N+](=O)[O-],-22.1%,/,/,-2.0%,18.7%,/
COc1ccc(N2CCN(C(=O)Cc3coc4ccc(C)cc34)CC2)cc1,?,/,15.8µM*,/,?,39.8µM*
O=C1c2cccnc2C(Nc2cccc(F)c2)N1Cc1ccco1 (stereo not given),-5.2%,2.8%,25.1µM*,0.8%,17.3%,-27.7%
COc1[nH]c(/N=C/c2ccccc2)c(C#N)c1C#N,44.7µM*!,-9.4%,3.16µM*,21.2µM*,-32.4%,?
COc1cccc(C2NC(=O)NC(C)=C2C(=O)Nc2ccc(C)cc2)c1OC (stereo not given),-1.2%,-3.2%,-1.4%[59 µM],3.4%,33.8%,/
COc1cccc(C2NC(C(=O)O)CCC2C)c1 (stereo not given),/,9.6%,/,/,/,/
